In PubChem BioAssay AID1159580 (chemical genetic matrix, 2015):
“And” between values parts separate entries of the source, which are not always exact repeats. Equal entries are not always repeated. Among all 5,500 compounds or so, about 2,000 (36%) were called active. About 18% were inconclusive and are not listed. No stated cut-off is given here; in the data, active means normalized growth mostly below about 0.91 (no sharp cut-off); inconclusive means no clear call, values can overlap the other calls; inactive means mostly above about 0.92. The list shows a part of the results.

Assay: chemical genetic growth profiling, strain panel (AID 1159580);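 further: tested at 20 µM; growth read once vehicle control cultures reached saturation at 30 °C; 1 = growth at the plate median or of vehicle wells; lower values mean less growth of the strain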
Conditions: S. cerevisiae deletion strains, growth OD

Measured: normalized growth

CCCCOC(=O)c1ccccc1C(=O)OCCCC
inactive: locus YAL013W, strain DEP1, hits give low values 0.988 | locus YAL021C, strain ccr4, hits give low values 0.979 | locus YAL026C, strain drs2, hits give low values 0.989 | locus YAL030W, strain snc1, hits give low values 0.979 | locus YBL061C, strain skt5, hits give low values 0.986 | locus YBR009C, strain hhf1, hits give low values 0.968 | locus YBR021W, strain FUR4, hits give low values 0.955 | locus YBR023C, strain chs3, hits give low values 0.98 | locus YBR171W, strain sec66, hits give low values 0.959 | locus YBR229C, strain ROT2, hits give low values 0.981 | locus YBR231C, strain swc5, hits give low values 0.983 | locus YBR279W, strain paf1, hits give low values 0.994 | locus YCL011C, strain gbp2, hits give low values 0.979 | locus YCL016C, strain dcc1, hits give low values 0.985 | locus YCL029C, strain bik1, hits give low values 0.976 | locus YCL061C, strain MRC1, hits give low values 0.984 | locus YCL069W, strain vba3, hits give low values 0.985 | locus YCR088W, strain abp1, hits give low values 0.98 | locus YDL005C, strain med2, hits give low values 0.97 | locus YDL035C, strain GPR1, hits give low values 0.986 | locus YDL040C, strain nat1, hits give low values 0.985 | locus YDL074C, strain BRE1, hits give low values 0.984 | locus YDL101C, strain DUN1, hits give low values 0.986 | locus YDL134C, strain PPH21, hits give low values 0.988 | locus YDL185W, strain tfp1, hits give low values 0.961 | locus YDL192W, strain arf1, hits give low values 0.983 | locus YDR001C, strain nth1, hits give low values 0.984 | locus YDR069C, strain doa4, hits give low values 0.983 | locus YDR101C, strain arx1, hits give low values 0.984 | locus YDR137W, strain rgp1, hits give low values 0.905 | locus YDR150W, strain NUM1, hits give low values 0.989 | locus YDR159W, strain sac3, hits give low values 0.993 | locus YDR162C, strain NBP2, hits give low values 0.976 | locus YDR195W, strain ref2 1.07 | locus YDR297W, strain sur2, hits give low values 0.984 | locus YDR318W, strain mcm21, hits give low values 0.979 | locus YDR334W, strain swr1, hits give low values 0.991 | locus YDR335W, strain msn5, hits give low values 0.992 | locus YDR388W, hits give low values 0.961 | locus YDR392W, strain spt3, hits give low values 0.941 | locus YDR502C, strain sam2, hits give low values 0.977 | locus YEL003W, strain gim4, hits give low values 0.987 | locus YEL037C, strain rad23, hits give low values 0.992 | locus YEL061C, strain CIN8 (second series), hits give low values 0.989 | locus YEL061C, strain CIN8, hits give low values 0.992 | locus YER015W, strain faa2, hits give low values 0.986 | locus YER016W, strain bim1, hits give low values 0.986 | locus YER110C, hits give low values 0.974 | locus YER111C, strain swi4, hits give low values 0.999 | locus YER155C, strain BEM2 (second series), hits give low values 0.968 | locus YER155C, strain BEM2, hits give low values 0.98 | locus YER167W, strain BCK2, hits give low values 0.981 | locus YFR010W, strain ubp6, hits give low values 0.998 | locus YGL078C, strain dbp3, hits give low values 0.982 | locus YGL086W, strain mad1, hits give low values 0.98 | locus YGL167C, strain pmr1, hits give low values 0.957 | locus YGL173C, strain kem1, hits give low values 0.98 | locus YGL227W, strain vid30, hits give low values 0.984 | locus YGL240W, strain doc1, hits give low values 0.973 | locus YGL248W, strain PDE1, hits give low values 0.976 | locus YGL253W, strain hxk2, hits give low values 0.987 | locus YGR078C, strain PAC10, hits give low values 0.981 | locus YGR135W, strain pre9, hits give low values 0.988 | locus YGR229C, strain SMI1, hits give low values 0.948 | locus YGR252W, strain gcn5, hits give low values 0.992 | locus YHR013C, strain ard1, hits give low values 1.03 | locus YHR027C, strain rpn1, hits give low values 0.987 | locus YHR030C, strain SLT2, hits give low values 0.969 | locus YHR079C, strain IRE1 (second series), hits give low values 0.972 | locus YHR079C, strain IRE1, hits give low values 0.962 | locus YHR094C, strain hxt1, hits give low values 0.973 | locus YHR129C, strain ARP1, hits give low values 0.996 | locus YHR142W, strain chs7, hits give low values 0.944 | locus YHR200W, strain rpn10, hits give low values 0.985 | locus YIL066C, strain RNR3, hits give low values 0.972 | locus YIL073C, strain SPO22, hits give low values 0.867 | locus YIL125W, strain kgd1, hits give low values 0.988 | locus YIR030C, strain dcg1, hits give low values 0.978 | locus YJL092W, strain hpr5, hits give low values 0.98 | locus YJL095W, strain BCK1 (second series), hits give low values 0.985 | locus YJL095W, strain BCK1, hits give low values 0.979 and 0.96 | locus YJL115W, strain asf1, hits give low values 0.988 | locus YJL129C, strain trk1, hits give low values 0.886 | locus YJL134W, strain LCB3, hits give low values 0.984 | locus YJL154C, strain vps35, hits give low values 0.985 | locus YJL164C, strain tpk1, hits give low values 0.961 | locus YJL166W, strain qcr8, hits give low values 0.974 | locus YJL168C, strain set2, hits give low values 0.985 | locus YJL187C, strain SWE1 (second series), hits give low values 0.968 | locus YJL187C, strain SWE1, hits give low values 0.983 | locus YJR043C, strain POL32, hits give low values 0.982
